# PubChem BioAssay (NCATS)
# Several values for one entry are separate records, joined by “and”; a condition that tells them apart may be missing. Equal entries are not always repeated. Records with an inconclusive call do not appear. Activity calls are given as the source filed them. Unless noted, the call rests on the fitted dose curve.
# Assays:
# [1] = qHTS assay for small molecule agonists of retinoid X receptor alpha signaling (AID 588544); conditions: HEK293T RXRa-UAS-bla, beta-lactamase reporter, 18 h; 530 nm emission;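 on activation: 0% = DMSO basal wells and 100% = reference agonist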
# [2] = molecular target: Retinoic acid receptor RXR-alpha (Homo sapiens) (UniProt P19793); experiment: as above; conditions: HEK293T RXRa-UAS-bla, beta-lactamase reporter, 18 h; series mostly up to 76.7 µM
# [3] = molecular target: Thyroid hormone receptor beta (Homo sapiens) (UniProt P10828); experiment: qHTS assay for small molecule agonists of thyroid hormone receptor beta signaling (AID 588545); conditions: TR-UAS-bla GripTite HEK 293, beta-lactamase ratio, agonist mode, 18 h, percent of T3 response, DMSO as zero; series mostly up to 76.7 µM;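 further: 0% = DMSO only and 100% = 10 nM T3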
# Outline: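 Efficacy and EC50 values derive from Hill fits of qHTS titration data, normalized to 10 nM T3 and DMSO-only wells. HEK 293 reporter cells were stimulated for 18 hrs at 37 C, with beta-lactamase activity measured by CCF4 fluorescence.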
# [4] = qHTS assay for small molecule antagonists of retinoid X receptor alpha signaling (AID 588546; active means well fitted inhibition curve with a large enough effect in the signal ratio, with a control signal flat, not every such curve was filed as active; the % refers to the signal ratio;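 further: cells stimulated with 9-cis-retinoic acid as agonist; on the % scale 0 is the no-effect control and ±100 the full control effect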); conditions: HEK293T RXRa-UAS-bla, beta-lactamase ratio, antagonist mode; measured here: W530 green channel, cytotoxicity proxy
# Outline: (§1)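 Beta-lactamase reporter inhibition, read as CCF4 fluorescence ratio (ex 405, em 460/530 nm) after 2 h at RT. HEK293T UAS-bla cells, 2500/well, were stimulated with 9-cis-RA at 500 or 100 nM final alongside test compound for 18 h at 37 C.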
# [5] = molecular target: Retinoic acid receptor RXR-alpha (Homo sapiens) (UniProt P19793); experiment: as above; conditions: HEK293T RXRa-UAS-bla, beta-lactamase ratio, antagonist mode
# Outline: as §1
# [6] = molecular target: Thyroid hormone receptor beta (Homo sapiens) (UniProt P10828); experiment: qHTS assay for small molecule antagonists of thyroid hormone receptor beta signaling (AID 588547; active means well fitted inhibition curve with a large enough effect in the signal ratio, with a control signal flat, not every such curve was filed as active; the % refers to the signal ratio;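 further: cells stimulated with 0.4 nM T3 agonist during compound exposure; on the % scale 0 is the no-effect control and ±100 the full control effect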); conditions: TR-UAS-bla HEK293, beta-lactamase ratio, antagonist mode, 18 h
# Outline: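 TR-UAS-bla GripTite HEK293 cells in 2% charcoal/dextran FBS medium; compounds 0.59 nM to 92 uM with T3 at 0.4nM final, 18 h at 37 C. Beta-lactamase read by CCF4 fluorescence (460/530 nm); Hill fits gave IC50 and efficacy.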
# [7] = molecular target: Voltage-gated inwardly rectifying potassium channel KCNH2 (Homo sapiens) (UniProt Q12809); experiment: qHTS Assay for Small Molecule Inhibitors of the Human hERG Channel Activity (AID 588834; active means well fitted inhibition curve with a large enough effect;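 further: top concentration of the series differs between compounds; on the % scale 0 is the no-effect control and ±100 the full control effect; lower thallium flux fluorescence means stronger hERG block; nearly all actives have a fitted effect of over 50% in size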); conditions: U2OS BacMam hERG, FluxOR thallium flux fluorescence; series mostly up to 92.2 µM
# Outline: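 U2OS cells BacMam-transduced with hERG, 2000 cells/well, compound ~10 min at 37 °C before stimulation buffer. FluxOR thallium flux fluorescence read kinetically on FDSS; decrease indicates block; AC50 from Hill fits.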
# [8] = qHTS assay for small molecule agonists of the antioxidant response element (ARE) signaling pathway (AID 651741; active means well fitted activation curve with a large enough effect in the signal ratio; the % refers to the signal ratio; further: % of control where 0% means no effect); conditions: HepG2 ARE-bla reporter, beta-lactamase FRET ratio, 16 h; series mostly up to 96 µM
# Outline: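 CellSensor ARE-bla HepG2 cells (2,000/well) carrying ARE-driven beta-lactamase, exposed 16 h at 37 C. LiveBLAzer B/G FRET substrate added for 2 h at room temperature; fluorescence intensity read.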
# [9] = qHTS assay for small molecule activators of the p53 signaling pathway (AID 651743; active means well fitted activation curve with a large enough effect in the signal ratio, not every such curve was filed as active; the % refers to the signal ratio; further: % of control where 0% means no effect); conditions: HCT-116 p53RE-bla, beta-lactamase FRET ratio, 16 h; stronger effect = higher value
# Outline: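 p53RE-bla HCT-116 cells carrying a beta-lactamase reporter under p53 response elements were exposed to compounds for 16 hours at 37 C. Reporter activity read as fluorescence after 2 hours at room temperature with LiveBLAzer B/G FRET substrate.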
# [10] = qHTS assay for small molecule activators of the nuclear factor-kappa B (NF-kB) signaling pathway (AID 651749; active means well fitted activation curve with a large enough effect in the signal ratio; the % refers to the signal ratio; further: % of control where 0% means no effect); conditions: NF-kB-bla ME-180 cells, beta-lactamase FRET ratio, 16 h; stronger effect = higher value
# Outline: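 NF-kB-bla ME-180 cells carrying a beta-lactamase reporter under an NF-kB response element, 2,000 cells/well, exposed to compound for 16 hr at 37C; FRET-based beta-lactamase fluorescence read-out of pathway activation.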
# Chain of Thyroid hormone receptor beta (Homo sapiens) (P10828 whole entry, looked up): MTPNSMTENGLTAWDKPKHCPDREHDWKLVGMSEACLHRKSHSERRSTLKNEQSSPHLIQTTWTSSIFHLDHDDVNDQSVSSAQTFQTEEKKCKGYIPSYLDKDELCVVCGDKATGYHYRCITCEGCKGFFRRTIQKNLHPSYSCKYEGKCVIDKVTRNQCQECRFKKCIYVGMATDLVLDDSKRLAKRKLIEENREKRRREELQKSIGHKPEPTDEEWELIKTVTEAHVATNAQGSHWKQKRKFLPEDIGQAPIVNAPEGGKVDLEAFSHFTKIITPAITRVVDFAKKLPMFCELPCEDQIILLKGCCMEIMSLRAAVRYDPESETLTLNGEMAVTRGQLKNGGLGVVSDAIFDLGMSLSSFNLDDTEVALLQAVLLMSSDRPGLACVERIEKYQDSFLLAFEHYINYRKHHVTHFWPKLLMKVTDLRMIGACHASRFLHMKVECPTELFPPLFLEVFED
# Chain of Voltage-gated inwardly rectifying potassium channel KCNH2 (Homo sapiens) (Q12809 whole entry, looked up): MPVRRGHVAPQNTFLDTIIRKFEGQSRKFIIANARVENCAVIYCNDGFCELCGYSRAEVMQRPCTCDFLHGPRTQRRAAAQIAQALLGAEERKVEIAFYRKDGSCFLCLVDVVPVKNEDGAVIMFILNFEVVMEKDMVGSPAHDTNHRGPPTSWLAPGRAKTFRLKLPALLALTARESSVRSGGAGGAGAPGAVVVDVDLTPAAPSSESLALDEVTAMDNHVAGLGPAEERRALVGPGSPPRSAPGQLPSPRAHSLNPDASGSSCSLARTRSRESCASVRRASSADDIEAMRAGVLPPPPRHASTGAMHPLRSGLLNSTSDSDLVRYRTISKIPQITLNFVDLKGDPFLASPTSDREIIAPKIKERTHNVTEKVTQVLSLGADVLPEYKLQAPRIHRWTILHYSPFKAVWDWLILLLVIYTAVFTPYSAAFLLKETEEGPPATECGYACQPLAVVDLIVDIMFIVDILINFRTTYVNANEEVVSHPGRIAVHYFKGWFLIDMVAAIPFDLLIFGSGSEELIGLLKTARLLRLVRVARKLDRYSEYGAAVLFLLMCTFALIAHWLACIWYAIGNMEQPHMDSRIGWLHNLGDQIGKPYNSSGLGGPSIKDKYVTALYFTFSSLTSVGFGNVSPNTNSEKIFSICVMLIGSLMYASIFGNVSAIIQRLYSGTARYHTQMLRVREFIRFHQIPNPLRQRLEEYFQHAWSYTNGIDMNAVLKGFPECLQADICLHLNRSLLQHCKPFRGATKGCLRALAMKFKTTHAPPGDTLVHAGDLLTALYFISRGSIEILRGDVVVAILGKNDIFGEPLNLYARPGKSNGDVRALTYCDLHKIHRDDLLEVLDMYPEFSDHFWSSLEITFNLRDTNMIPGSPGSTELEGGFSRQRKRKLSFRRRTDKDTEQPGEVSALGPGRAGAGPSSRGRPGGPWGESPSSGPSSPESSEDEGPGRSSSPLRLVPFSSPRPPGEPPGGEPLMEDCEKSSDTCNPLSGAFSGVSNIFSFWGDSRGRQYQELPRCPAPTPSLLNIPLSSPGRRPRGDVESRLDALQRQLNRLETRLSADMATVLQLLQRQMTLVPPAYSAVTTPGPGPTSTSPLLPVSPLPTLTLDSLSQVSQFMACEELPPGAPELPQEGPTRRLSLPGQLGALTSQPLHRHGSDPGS
# Chain of Retinoic acid receptor RXR-alpha (Homo sapiens) (P19793 whole entry, looked up): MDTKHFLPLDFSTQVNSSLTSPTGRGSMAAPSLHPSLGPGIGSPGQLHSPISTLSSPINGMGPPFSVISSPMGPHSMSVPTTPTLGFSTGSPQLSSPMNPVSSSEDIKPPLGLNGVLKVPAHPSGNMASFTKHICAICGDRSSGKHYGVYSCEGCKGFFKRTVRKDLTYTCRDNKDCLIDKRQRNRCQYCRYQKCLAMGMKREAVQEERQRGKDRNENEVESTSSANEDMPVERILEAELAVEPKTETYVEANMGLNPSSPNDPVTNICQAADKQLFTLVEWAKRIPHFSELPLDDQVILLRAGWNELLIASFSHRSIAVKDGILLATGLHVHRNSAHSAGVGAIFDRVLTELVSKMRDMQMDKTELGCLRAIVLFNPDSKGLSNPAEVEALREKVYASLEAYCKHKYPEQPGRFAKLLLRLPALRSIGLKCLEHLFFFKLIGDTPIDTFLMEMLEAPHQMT
SMILES,max response [1],outcome [2],outcome [3],max response [4],max response [5],activity change % (negative = inhibition) [6],Potency [7],Potency [8],activation [9],activation [10]
Cc1ccc2ncccc2c1,-4.8%,inactive,inactive,-2.62%,2.87% (inactive),1.73% (inactive),inactive,inactive,-3.29% (inactive),-1.62% (inactive)
Cc1cccc(C)c1[N+](=O)[O-],18.2% and 6.02%,inactive,inactive,3.43% and -1.96%,-16.7% (inactive) and -18.1% (inactive),3.5% (inactive) and -3.75% (inactive),inactive,inactive,–,–
Cc1cc(C(=O)O)ccc1[N+](=O)[O-],-3.52%,inactive,inactive,-3.81%,36.9% (inactive),7.48% (inactive),inactive,inactive,-0.415% (inactive),–
Nc1cccc(C(F)(F)F)c1,3.76% and -4.65%,inactive,inactive,-1.51% and -8.69%,23% (inactive) and -15.4% (inactive),5.58% (inactive),inactive,inactive,–,–
CCC(C)O (stereo unspecified),-20.4%,inactive,inactive,2.22%,4.59% (inactive),-7.82% (inactive),inactive,inactive,-1.8% (inactive),–
CCC(C)=O,-3%,inactive,inactive,-3.56%,0.0353% (inactive),-18.3% (inactive),inactive,inactive,-2.15% (inactive),-1.44% (inactive)
NC(N)=S,-8.98%,inactive,inactive,10%,4.07% (inactive),-6.09% (inactive),inactive,inactive,-1.07% (inactive),–
CC(C)=CCC/C(C)=C/C=O,15.9% and -0.251%,inactive,inactive,6.99% and -4.75%,4.52% (inactive) and -4.94% (inactive),-16.2% (inactive),inactive,inactive,-0.8% (inactive) and -0.838% (inactive),–
Cc1cccc([N+](=O)[O-])c1C(=O)O,-20.5%,inactive,inactive,-4.5%,-0.976% (inactive),13.9% (inactive),inactive,inactive,-3.44% (inactive),–
C1CCC2OC2C1 (stereo unspecified),6.92%,inactive,inactive,-13.8%,6.91% (inactive),14.7% (inactive),inactive,inactive,–,–
Cc1ccc(C(C)(C)C)cc1,-4.76%,inactive,inactive,-11.6%,4.12% (inactive),14% (inactive),inactive,inactive,-7.08% (inactive),–
CC(CCl)OC(C)CCl (stereo unspecified),2.52%,inactive,inactive,-11.8%,19.4% (inactive),-2.31% (inactive),inactive,inactive,-3.45% (inactive),0.22% (inactive)
CC(C)(C)c1ccc(OCC2CO2)cc1 (stereo unspecified),-13.4%,inactive,inactive,-2.99%,11.5% (inactive),5.82% (inactive),–,–,–,–
O=C(O)c1ccc(Cl)c(Cl)c1,12.9%,inactive,inactive,11.8%,14.6% (inactive),2.03% (inactive),inactive,inactive,3.05% (inactive),0.147% (inactive)
FC(F)(F)c1cccc(Cl)c1,-1.24%,inactive,inactive,3.78%,6.29% (inactive),-4.74% (inactive),inactive,inactive,-1.63% (inactive),–
Cc1ccc2cccnc2c1,5.51%,inactive,inactive,6%,0.426% (inactive),17% (inactive),inactive,inactive,-4.94% (inactive),–
Cc1nc2ccc(Cl)cc2[nH]1,-24.2%,inactive,inactive,-9.52%,-12.1% (inactive),9.04% (inactive),inactive,inactive,-1.34% (inactive),–
CC(C)Cc1nccs1,-0.474%,inactive,inactive,-5.6%,12.1% (inactive),0.497% (inactive),inactive,inactive,0.156% (inactive),0.674% (inactive)
COC(=O)CCC(=O)OC,-2.46%,inactive,inactive,1.7%,6.03% (inactive),1.67% (inactive),inactive,inactive,-2.9% (inactive),0.407% (inactive)
CCCCCCC=O,-2.47%,inactive,inactive,9.36%,7.58% (inactive),-17.7% (inactive),inactive,inactive,0.659% (inactive),-0.682% (inactive)
CC(=O)c1ccccn1,-4.17%,inactive,inactive,-3.87%,-5.68% (inactive),-7.89% (inactive),inactive,inactive,-1.74% (inactive),-1.25% (inactive)
